Measured values from the supplement of paper PMC11732987, “Enantioselective OTUD7B fragment discovery through chemoproteomics screening and high-throughput optimisation” (Communications Chemistry, 2025).

Key:
Experiment in all cases: log2 ratio of Biotin-Ahx-Ub-VS probe labelling (fragment/DMSO); higher = less target engagement (more negative = stronger competition), active = hit call of the paper (q ≤ 0.05, log2 ratio ≤ -1)
Conditions in all cases: compound concentration: 200 uM; treatment time: 3 h
OTUD6B = biological target: T1, OTUD6B (UniProt Q8N6M0)
T1 sequence (whole entry): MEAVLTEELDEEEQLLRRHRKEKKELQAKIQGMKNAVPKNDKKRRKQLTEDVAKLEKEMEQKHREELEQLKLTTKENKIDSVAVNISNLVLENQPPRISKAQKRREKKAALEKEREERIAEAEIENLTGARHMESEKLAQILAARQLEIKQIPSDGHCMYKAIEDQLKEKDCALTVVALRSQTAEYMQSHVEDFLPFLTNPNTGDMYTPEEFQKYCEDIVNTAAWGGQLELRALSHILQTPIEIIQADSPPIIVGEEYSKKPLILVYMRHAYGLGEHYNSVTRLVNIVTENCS
Outline: (§1)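 HEK293T lysate (495 µg per sample, in Tris/CHAPS/IGEPAL buffer with protease inhibitors) was exposed in triplicate for 3 h to fragment at 200 µM or to vehicle, then to Biotin-Ahx-Ub-VS at 0.5 µM final for 1 h. Labelled DUBs were enriched on NeutrAvidin, digested with LysC and trypsin, and analysed by diaPASEF LC-MS/MS. Spectronaut label-free quantities were normalised to the global median, and values are average log2 ratios of fragment over vehicle from an unpaired t-test. Only proteins with ≥2 unique peptides were used.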

OTUD7B = biological target: T2, OTUD7B (UniProt Q6GQQ9)
T2 sequence (whole entry): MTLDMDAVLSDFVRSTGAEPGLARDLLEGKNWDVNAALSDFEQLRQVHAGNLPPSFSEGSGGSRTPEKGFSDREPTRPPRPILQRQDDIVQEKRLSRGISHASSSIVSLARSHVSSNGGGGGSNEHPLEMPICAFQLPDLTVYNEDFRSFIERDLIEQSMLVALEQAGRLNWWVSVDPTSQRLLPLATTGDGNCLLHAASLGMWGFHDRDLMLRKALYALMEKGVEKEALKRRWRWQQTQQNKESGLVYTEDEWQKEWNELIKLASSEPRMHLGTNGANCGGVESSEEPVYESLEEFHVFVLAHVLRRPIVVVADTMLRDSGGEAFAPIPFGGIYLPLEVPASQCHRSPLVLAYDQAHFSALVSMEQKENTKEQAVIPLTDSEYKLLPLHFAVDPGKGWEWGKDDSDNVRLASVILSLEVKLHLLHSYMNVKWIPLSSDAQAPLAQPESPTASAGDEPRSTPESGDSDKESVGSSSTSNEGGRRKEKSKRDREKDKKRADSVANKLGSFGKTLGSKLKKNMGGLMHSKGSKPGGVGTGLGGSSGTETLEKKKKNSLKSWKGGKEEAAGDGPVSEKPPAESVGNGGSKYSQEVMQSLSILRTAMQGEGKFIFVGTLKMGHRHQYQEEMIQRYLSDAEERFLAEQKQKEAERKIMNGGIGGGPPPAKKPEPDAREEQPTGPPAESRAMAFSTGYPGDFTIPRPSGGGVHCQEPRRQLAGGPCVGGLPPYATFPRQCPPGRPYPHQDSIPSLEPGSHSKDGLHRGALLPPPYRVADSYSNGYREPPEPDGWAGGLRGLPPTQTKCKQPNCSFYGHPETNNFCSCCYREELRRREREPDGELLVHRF
Outline: as §1

PRPF8 = PRPF8 (UniProt Q6P2Q9)
Outline: as §1

PSMD7 = biological target: T3, PSMD7 (UniProt P51665)
T3 sequence (whole entry): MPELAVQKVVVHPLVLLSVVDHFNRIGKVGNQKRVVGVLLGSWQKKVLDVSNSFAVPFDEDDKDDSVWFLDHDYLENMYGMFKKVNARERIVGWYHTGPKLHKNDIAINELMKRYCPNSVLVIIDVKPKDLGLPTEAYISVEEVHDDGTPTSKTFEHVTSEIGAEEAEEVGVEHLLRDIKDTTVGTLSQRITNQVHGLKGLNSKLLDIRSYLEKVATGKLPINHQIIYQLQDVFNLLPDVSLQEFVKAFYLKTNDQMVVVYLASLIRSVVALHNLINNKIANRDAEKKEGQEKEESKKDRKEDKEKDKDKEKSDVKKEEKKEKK
Outline: as §1

UCHL1 = UCHL1 (UniProt P09936)
Outline: as §1

UCHL3 = biological target: T4, UCHL3 (UniProt P15374)
T4 sequence (whole entry): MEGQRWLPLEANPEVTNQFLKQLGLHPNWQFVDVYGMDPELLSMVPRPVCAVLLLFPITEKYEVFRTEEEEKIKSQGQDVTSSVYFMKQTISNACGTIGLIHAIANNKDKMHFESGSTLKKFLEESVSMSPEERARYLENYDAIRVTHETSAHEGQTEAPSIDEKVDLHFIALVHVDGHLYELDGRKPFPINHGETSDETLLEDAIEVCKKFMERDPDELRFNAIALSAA
Outline: as §1

UCHL5 = biological target: T5, UCHL5 (UniProt Q9Y5K5)
T5 sequence (whole entry): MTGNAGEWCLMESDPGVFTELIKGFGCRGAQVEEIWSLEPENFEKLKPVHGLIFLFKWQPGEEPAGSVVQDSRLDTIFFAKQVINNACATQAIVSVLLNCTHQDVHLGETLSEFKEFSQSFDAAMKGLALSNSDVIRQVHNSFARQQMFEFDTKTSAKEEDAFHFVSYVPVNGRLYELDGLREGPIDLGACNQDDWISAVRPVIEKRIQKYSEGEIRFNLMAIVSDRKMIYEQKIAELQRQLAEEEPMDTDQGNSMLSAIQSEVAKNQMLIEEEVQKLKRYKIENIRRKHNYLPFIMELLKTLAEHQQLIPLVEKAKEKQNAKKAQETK
Outline: as §1

USP10 = USP10 (UniProt Q14694)
Outline: as §1

USP15 = biological target: T6, USP15 (UniProt Q9Y4E8)
T6 sequence (whole entry): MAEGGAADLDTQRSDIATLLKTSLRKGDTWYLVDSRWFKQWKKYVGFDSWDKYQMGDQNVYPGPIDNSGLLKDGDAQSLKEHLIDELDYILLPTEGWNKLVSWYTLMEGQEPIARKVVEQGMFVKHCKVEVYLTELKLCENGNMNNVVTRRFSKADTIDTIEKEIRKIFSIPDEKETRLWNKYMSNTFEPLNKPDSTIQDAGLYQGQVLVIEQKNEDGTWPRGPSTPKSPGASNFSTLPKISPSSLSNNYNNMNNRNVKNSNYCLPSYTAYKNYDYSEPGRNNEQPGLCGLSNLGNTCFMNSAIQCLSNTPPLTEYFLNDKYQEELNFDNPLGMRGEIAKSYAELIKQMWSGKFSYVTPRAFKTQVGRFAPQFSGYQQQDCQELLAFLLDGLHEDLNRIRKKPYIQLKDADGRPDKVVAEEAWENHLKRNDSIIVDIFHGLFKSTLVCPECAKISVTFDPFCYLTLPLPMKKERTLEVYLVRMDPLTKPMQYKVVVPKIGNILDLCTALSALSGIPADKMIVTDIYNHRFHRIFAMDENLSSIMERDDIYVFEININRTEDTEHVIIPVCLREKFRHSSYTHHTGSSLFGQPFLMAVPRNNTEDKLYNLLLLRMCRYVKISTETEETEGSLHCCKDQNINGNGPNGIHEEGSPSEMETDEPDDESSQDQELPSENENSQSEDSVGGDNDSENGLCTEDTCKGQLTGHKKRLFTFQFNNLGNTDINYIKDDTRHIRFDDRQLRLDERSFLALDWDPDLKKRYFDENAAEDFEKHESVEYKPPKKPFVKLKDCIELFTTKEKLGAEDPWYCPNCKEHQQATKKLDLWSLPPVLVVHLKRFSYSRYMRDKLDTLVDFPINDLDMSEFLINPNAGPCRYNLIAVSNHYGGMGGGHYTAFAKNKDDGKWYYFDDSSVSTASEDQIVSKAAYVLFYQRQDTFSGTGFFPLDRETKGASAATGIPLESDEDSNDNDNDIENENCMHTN
Outline: as §1

USP16 = USP16 (UniProt Q9Y5T5)
Outline: as §1

Measured: log2 ratio of Biotin-Ahx-Ub-VS probe labelling

Sequence of UCHL1 (P09936 whole entry, looked up): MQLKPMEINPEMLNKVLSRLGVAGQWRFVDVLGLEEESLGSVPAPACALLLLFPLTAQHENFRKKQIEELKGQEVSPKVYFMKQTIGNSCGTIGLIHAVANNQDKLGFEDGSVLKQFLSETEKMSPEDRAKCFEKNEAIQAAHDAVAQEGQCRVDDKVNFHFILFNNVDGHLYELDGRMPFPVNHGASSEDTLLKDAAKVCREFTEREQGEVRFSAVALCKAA
Sequence of USP16 (Q9Y5T5 whole entry, looked up): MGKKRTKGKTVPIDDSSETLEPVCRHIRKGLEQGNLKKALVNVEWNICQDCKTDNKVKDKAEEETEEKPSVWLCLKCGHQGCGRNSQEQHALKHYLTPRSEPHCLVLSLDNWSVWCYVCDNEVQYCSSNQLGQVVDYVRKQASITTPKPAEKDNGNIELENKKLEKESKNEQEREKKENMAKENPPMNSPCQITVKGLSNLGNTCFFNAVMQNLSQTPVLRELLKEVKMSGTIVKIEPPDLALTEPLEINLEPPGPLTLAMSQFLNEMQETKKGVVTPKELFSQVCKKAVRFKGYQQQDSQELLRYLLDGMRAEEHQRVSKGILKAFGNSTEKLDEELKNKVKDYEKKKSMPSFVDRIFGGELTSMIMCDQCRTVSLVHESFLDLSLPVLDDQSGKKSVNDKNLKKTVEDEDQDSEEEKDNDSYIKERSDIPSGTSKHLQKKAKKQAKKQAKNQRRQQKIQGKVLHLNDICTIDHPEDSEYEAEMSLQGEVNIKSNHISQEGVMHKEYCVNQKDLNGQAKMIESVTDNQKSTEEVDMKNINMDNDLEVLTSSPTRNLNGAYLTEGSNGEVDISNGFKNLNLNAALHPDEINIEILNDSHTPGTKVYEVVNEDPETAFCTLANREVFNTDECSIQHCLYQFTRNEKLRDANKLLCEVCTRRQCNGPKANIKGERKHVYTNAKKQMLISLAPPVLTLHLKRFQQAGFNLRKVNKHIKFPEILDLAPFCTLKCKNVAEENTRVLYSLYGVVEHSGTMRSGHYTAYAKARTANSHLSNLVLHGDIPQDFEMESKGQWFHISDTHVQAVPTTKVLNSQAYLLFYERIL
Sequence of USP10 (Q14694 whole entry): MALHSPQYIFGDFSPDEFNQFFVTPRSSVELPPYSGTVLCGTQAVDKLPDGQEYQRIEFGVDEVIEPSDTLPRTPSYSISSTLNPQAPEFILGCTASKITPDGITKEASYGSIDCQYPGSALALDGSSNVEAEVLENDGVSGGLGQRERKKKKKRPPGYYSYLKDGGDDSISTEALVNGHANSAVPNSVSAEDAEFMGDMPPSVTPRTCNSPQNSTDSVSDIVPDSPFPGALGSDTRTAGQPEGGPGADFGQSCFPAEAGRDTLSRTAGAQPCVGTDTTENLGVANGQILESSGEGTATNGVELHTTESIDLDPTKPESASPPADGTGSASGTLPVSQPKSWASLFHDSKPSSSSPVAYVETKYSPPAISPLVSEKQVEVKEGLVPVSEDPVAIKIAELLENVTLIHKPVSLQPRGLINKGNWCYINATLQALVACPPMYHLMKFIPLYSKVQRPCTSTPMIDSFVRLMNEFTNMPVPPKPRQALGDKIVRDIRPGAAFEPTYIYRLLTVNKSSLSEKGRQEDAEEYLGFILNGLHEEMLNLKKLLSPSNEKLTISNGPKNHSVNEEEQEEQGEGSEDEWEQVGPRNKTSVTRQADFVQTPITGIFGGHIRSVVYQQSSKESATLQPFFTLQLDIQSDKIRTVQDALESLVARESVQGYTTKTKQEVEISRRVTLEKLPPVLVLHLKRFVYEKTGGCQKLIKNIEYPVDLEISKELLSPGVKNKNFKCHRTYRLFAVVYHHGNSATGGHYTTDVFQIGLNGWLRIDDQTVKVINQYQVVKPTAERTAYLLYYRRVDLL

O=C(CCl)NCC1(c2ccccc2)CC1
inactive: OTUD6B -0.042 | OTUD7B -0.82 | PRPF8 -0.155 | PSMD7 -0.151 | UCHL3 0.255 | UCHL5 -0.245 | USP10 0.00549 | USP15 -0.107 | USP16 0.0406
active: UCHL1 -1.22
